40 compounds from PubChem BioAssay (Tox21) can be followed below.

A number with no mark means an inactive call. Activity calls are given as the source filed them. Calls follow the shape of the dose curve; as a rule, active = well fitted curve in the direction sought with a large enough effect in the repeat runs; inconclusive = weak or mixed curves; inactive = flat fitted curve, though single readings scatter. Non-standard residues stand in square brackets, D forms with d. Residues, ends and D or L forms follow the SMILES beside them. *: point of attachment. Sta = CC(C)C[C@H](N)[C@@H](O)CC(=O)O; Isovaleryl = CC(C)CC(=O)*
% is scaled to controls: 0 for no effect and ±100 for the full control effect.

This assay in a line: qHTS assay to test for compound auto fluorescence at 535 nm (green) in HEK293 cell free culture (AID 720682). Conditions: cell-free medium, green autofluorescence 485/535 nm, active compounds read high; series mostly up to 91.3 µM. The source says:
U.S. Tox21 Program National Center for Advancing Translational Sciences [NCATS] NIH Chemical Genomics Center [NCGC] U.S. Environmental Protection Agency [EPA] National Institutes of Environmental Health Sciences [NIEHS] National Toxicology Program [NTP] U.S. Food and Drug Administration [FDA] Tox21 Assay Overview: Compound auto fluorescence often interferes with screening of the compound library against various biological targets and signaling pathways. Some of these compounds may have fluorophoric properties. Such properties may interfere with the assay outputs resulting in false positives and/or negatives. To decrease such complications and ensure the compound activities are relevant in terms of biological response, the Tox21 10K compound library was screened for auto fluorescence. From the fluorophores used as reporter signals in our screening assays, the auto fluorescence equivalencies of compounds against three fluorophores have been evaluated: Triamterene, Fluorescein and Rose Bengal sodium for blue, green and red fluorescence, respectively. The fluorescence intensities were measured using Excitation/Emission wavelengths at 405/460nm, 485/535nm and 540/590nm for blue, green and red labels, respectively. This assay includes the green fluorescence data.
Tox21 Assay Protocol Summary: 5 uL of culture medium (DMEM containing 10% FBS) per well was dispensed into black wall/clear bottom 1536-well plates using a Multidrop Combi Dispenser (ThermoFisher Scientific, Waltham, MA). After 23 nL compound or DMSO vehicle was transferred into assay plate by a pintool work station (Kalypsys, San Diego, CA), fluorescence intensities in the assay plates were measured by an Envision (PerkinElmer, Shelton, CT) plate reader using three labels for measuring blue, green and red fluorescence at […] 460, 535 and 590nm respectively.
Turning to `CCC(C)(C)C`, the compound was called inactive.

`CC(C)CC(O)Cc1ccccc1` (stereo not given): the compound was called inactive.

Consider `COc1cc(NS(=O)(=O)c2ccc(N)cc2)ncn1`, for which the activity change is 0.0071% [at 18.6 µM].

For `Nc1nc(Cl)cc(Cl)n1`, the outcome was inactive.

With `C=C(C)C(=O)OCCOC1CC2CC1C1C=CCC21` (stereo not given), the compound was classed as inactive.

Regarding `CCCC(=O)C(CC)Sc1ccoc1C` (stereo not given), the compound was called inactive.

For the compound `CCCCCCCCS(=O)(=O)O`, the compound was classed as inactive.

On to `O=c1[nH]c(=O)c2cn[nH]c2[nH]1`, for which the outcome was inactive.

In the case of `C=CCn1cc[n+](C)c1`, the compound was called inactive.

In the case of `COc1cc2nc(N3CCN(C(=O)C4CCCO4)CC3)nc(N)c2cc1OC` (stereo not given), the outcome was inactive.

Take `CC(=O)OC1CCC(C(C)(C)C)CC1` (stereo not given): the compound was classed as inactive.

As for `CN(C)CCC[C@@]1(c2ccc(F)cc2)OCc2cc(C#N)ccc21`, the call was inactive.

In the case of `CCCCCCCCCCCBr`, the outcome was inactive.

Consider `CC(C)OCCO`, for which the compound was classed as inactive.

On to `N=C(N)S(=O)O`, for which the compound was classed as inactive.

For `CC(=O)OCC(=O)[C@@]1(O)CC[C@H]2[C@@H]3CCC4=CC(=O)C=C[C@]4(C)[C@H]3[C@@H](O)C[C@@]21C`, the call was inactive.

`CC(C)(C)OC=O`: the call was inactive.

Turning to `CCO[Si](CC(C)C)(OCC)OCC`, the compound was classed as inactive.

With `COc1cnc(NS(=O)(=O)c2ccc(N)cc2)nc1`, the activity change is -0.0115% [at 18.6 µM].

Turning to `N=C(N)N1CCc2ccccc2C1`, the result was inactive.

For the compound `CCCCCC(=O)CC`, the result was inactive.

For the compound `CCCCOCCCC`, the call was inactive.

As to `CCOC(=O)CC`, the compound was classed as inactive.

Regarding `C=COCCCCO`, the outcome was inactive.

Regarding `CC(C)CC(=O)N[C@H](C(=O)N[C@H](C(=O)N[C@@H](CC(C)C)[C@@H](O)CC(=O)N[C@@H](C)C(=O)N[C@@H](CC(C)C)[C@@H](O)CC(=O)O)C(C)C)C(C)C` (Isovaleryl-VV[Sta]A[Sta]-OH), the compound was called inactive.

Turning to `CCCC(=O)OC`, the compound was called inactive.

As for `Cc1ccc(N)nc1`, the compound was called inactive.

Turning to `CCc1ncc(C)[nH]1`, the compound was called inactive.

Regarding `O=C(O)Cc1c(Cl)ccc(Cl)c1Cl`, the compound was called inactive.

In the case of `C=CCN1CCc2nc(N)sc2CC1`, the result was inactive.

For `NNC(=O)OCc1ccccc1`, the compound was classed as inactive.

Take `CC(=O)Oc1ccc(C(C)=O)cc1`: the compound was classed as inactive.

With `O=C(O)COc1ccc2ccccc2c1`, the call was inactive.

As to `O=Cc1ccc(C(=O)O)cc1`, the result was inactive.

`Cc1ccccc1OCC(=O)O`: the result was inactive.

For the compound `Cc1cc(C)c(C)c(C)c1`, the compound was called inactive.

Regarding `CCc1ccc(CC)cc1`, the compound was called inactive.

`CC12CCCC=C1C(=O)OC2=O` (stereo not given): the result was inactive.

Regarding `CN1CCN(C(=O)C2CCCCC2)CC1`, the result was inactive.

For the compound `CCC(C)c1nccnc1OC` (stereo not given), the result was inactive.
